Measurements published in ChEMBL document CHEMBL4513216, “Probing the Open Global Health Chemical Diversity Library for Multistage-Active Starting Points for Next-Generation Antimalarials” (ACS Infect Dis, 2020).
Among all 69,000 compounds or so, about 8,600 (12%) showed an effect of 50% or more. Only a selection was taken, and strong results are over-represented in it overall.

Test system: Plasmodium berghei
Assay: Screen against P. berghei liver stage (PbLuc), transformed with Luciferase, at 10uM
Format: functional, HepG2
Settings: tested at 10 uM

SMILES	INHIBITION [%]
CCNc1nc(-c2cccnc2)c(-c2ccnc(N3CCCC3)n2)s1	48.6
CC1CN(C)CCN1C(=O)c1cccn1Cc1cccnc1 (stereo not drawn)	17.9
CC(C)N1CCC(Cc2cncc(-c3cccc(C(=O)O)c3)n2)C1 (stereo not drawn)	-62.3
Cc1ccccc1OCC(O)C(=O)N1CCC2(CC1)CN(C)C(=O)O2 (stereo not drawn)	39.6
CCn1nc(C)cc1NC(=O)CCn1nc(C)c2ccccc21	20.9
Cc1noc(CN(C)Cc2cnc(N3CCOCC3)nc2)n1	20.1
Cc1cnn(CCNCC(=O)N2CCN(c3ccccc3)CC2)c1	-3.48
CC(O)c1cn(Cc2ccc(Cl)cc2)nn1 (stereo not drawn)	24.7
CCn1cc(C(=O)NCc2ccc3c(c2)OCO3)c(C)n1	3.52
CC(=O)NC1CCN(c2nc(N(C)C)nc3c2CCN(C(C)=O)C3)CC1	58.9
Cn1cccc1C(=O)NCc1cn2c(n1)CN(CC1CCOCC1)CC2	-4.88
CCc1nnc(CN(C)Cc2cccc(C(=O)Nc3ccnn3C)c2)o1	35
CCOc1ccc(CN2CCN(C(=O)c3ccc(C)n3C)CC2)cc1	74.8
CNC(=O)[C@@H]1CCO[C@@H]2CCN(C3CCOCC3)C[C@@H]21	-46.9
CCc1cnc(CN2CCC(N(C)Cc3noc(C)n3)C2)o1 (stereo not drawn)	13.6
NCCc1nc(N[C@@H](CO)c2ccccc2)c2ccccc2n1	31.9
Cc1cccc(CN2CCC3(CCN(c4cccnc4)C3=O)C2)n1 (stereo not drawn)	58.8
CCCN1CCCC2(CCN(Cc3noc(C4CCCC4)n3)C2)C1=O (stereo not drawn)	-15.8
O=C(NC1CC1)N1CC[C@H]2[C@H]1CCN2c1ncccn1	-4.82
c1ccc2c(c1)CC(n1ccnc1-c1cc3n(n1)CCNC3)CO2 (stereo not drawn)	43.9
COc1ncccc1CN1CCn2c(C(=O)N3CCCC3)cnc2C1	7.24
Cc1nccn1CC1CCN(C(=O)Cc2ccccc2)CC1	65.9

SMILES	INHIBITION [%]
c1ccc(-n2cc(CN3CCCCC3Cn3cncn3)nn2)cc1 (stereo not drawn)	0.914
Cc1ccnc(OCC(=O)N2CCC(C(N)=O)CC2)n1	26.4
O=S(=O)(c1cccs1)N1CCCCC1c1ccn[nH]1 (stereo not drawn)	29.3
CCc1cc(=O)n(CC(=O)N2CCCCC2)c(-c2cccc(F)c2)n1	44.1
O=C(NCc1cccs1)[C@@H]1CC[C@@H]2[C@@H](CCN2C2CCOCC2)O1	27.6
Cc1nc(C(=O)N2CCc3[nH]nc(Nc4ccccc4)c3C2)co1	10.9875
COc1cccc(C(=O)N2CCc3c(nc(N)[nH]c3=O)C2)c1C	21.8
CS(=O)(=O)N1C[C@@H]2COC[C@]2(C(=O)NCCc2cccs2)C1	24.9
COC(=O)CNC(=O)c1scnc1C	2.93
Cc1nc(CNC(=O)c2cc(Cn3ccnc3C(C)C)[nH]n2)sc1C	37.9
Cc1ccc(C(=O)N2CC[C@@]3(C[C@@H](NS(C)(=O)=O)CCO3)C2)s1	50.9
CNC(=O)[C@@H](c1ccccc1OC)N1CCC[C@H]1C(=O)N1CCC1	-37.8
COCCN1CCO[C@@H]2CN(C(=O)COc3ccc(C)cc3)C[C@@H]2C1	37.9
Cn1cc(C(=O)Nc2ccnc(Oc3ccccc3)c2)ccc1=O	16.8
COCC(=O)NC1CC2(CCN(CCF)CC2)Oc2ccccc21 (stereo not drawn)	-5.94
NS(=O)(=O)N1CCc2ccc(NC(=O)CCc3ccncc3)cc21	38.5
CCCc1n[nH]c(C2CN(C(=O)c3cc4c(s3)CCC4)CCO2)n1 (stereo not drawn)	33.8
Cn1cc(N2CC3(COCCN(Cc4ccccn4)C3)OCC2=O)cn1 (stereo not drawn)	-8.54
Cc1ccsc1C(=O)N1CCC2(CC(C(=O)N(C)C(C)C)=NO2)C1 (stereo not drawn)	56.6
Cc1nn(C)cc1CN(C)C(=O)c1ccncc1	69.9
Cc1cc(C)n(CCCN(C)C(=O)CN2CC3(CCNCC3)OC2=O)n1	25.8
Cc1cc(CN2C[C@@H]3CN(C(=O)c4ccco4)CCO[C@@H]3C2)no1	12

SMILES	INHIBITION [%]
O=C(Cc1cc(-c2ccc3c(c2)OCO3)on1)NC1CCCC1	14.6
COCCN1CCO[C@@H]2CN(Cc3ccc(C)o3)C[C@@H]2C1	-0.554
CC(=O)N(C)c1nc(CN2CCN(c3nccs3)CC2)cs1	38.3
CC(C)CCC(=O)N1CCN(C(C)c2nnc(CC(C)C)o2)CC1 (stereo not drawn)	13.8
CNC(=O)C1Cn2ccnc2C2(CCN(Cc3cccs3)CC2)O1 (stereo not drawn)	46.2
Fc1cccc(CN2CCOCC3(CCN(C4CCOCC4)C3)C2)c1 (stereo not drawn)	58.1
Cc1ccc2cc(CNCCCN3CCOCC3)c(=O)[nH]c2c1C	-5.71
CC(=O)N1CCC(Cc2cnc(-c3c(C)nn(C)c3C)cn2)CC1	-26.2
Cc1ccc(CN2CCC3(CC2)C(=O)N(CCO)CCN3C)o1	18.6
OC(CNCc1nnc2ccccn12)c1ccc2c(c1)OCO2 (stereo not drawn)	-10.8
CN(C)CCOCc1nnc2n1CCN(Cc1cccs1)CC2	-35
Cc1ccc(S(=O)(=O)N2CCC(N3CCCCC3)CC2)cc1C	45.4
CC(C)CCN1C[C@@H]2C[C@H](C(=O)Nc3cccnc3)[C@H](C1)O2	41.6
CC(C)CNC(=O)c1c(-n2cnnn2)sc2c1CCCC2	68.1
Cc1cccc(NC2CCc3c2[nH]c(=O)n(C2CCCCC2)c3=O)c1C (stereo not drawn)	84
O=C(c1cc(=O)n(-c2ccccc2)[nH]1)N1CCCC(c2ccn[nH]2)C1 (stereo not drawn)	55
O=C(CCCNCc1ccccc1)N1CCCn2cncc2C1	30.9
CN(C)Cc1noc2c1CN(Cc1ccsc1)CC2	15.7
Cc1csc(N2CCCN(C3Cc4ccccc4C3)CC2)n1	73.9
c1cn2c(n1)CN(C1CCOCC1)CC(CN1CCCC1)C2 (stereo not drawn)	29
COc1cc2nc3n(c(=O)c2cc1OC)CCN(C(=O)C1CCC1)CC3	23.4
COc1ccccc1N1CCC(NCc2c(C)noc2C)C1 (stereo not drawn)	1.94

SMILES	INHIBITION [%]
O=C(c1csc(-c2ccco2)n1)N1CCOc2ncccc21	-178
OC(CN1CCCCCCC1)c1ccc(OC(F)(F)F)cc1 (stereo not drawn)	19.2
N#Cc1ncn(CCS(=O)(=O)c2ccc(Cl)cc2)n1	54.3
N#Cc1cccnc1N1CCCC(CO)(Cc2ccc(F)cc2)C1 (stereo not drawn)	85.5
O=C(c1ccncc1)N1CCCn2c(CN3CCCCC3)nnc2C1	31.8
CC(C)n1nc(Cn2cccn2)c2c1CN(C1CCOC1)C2 (stereo not drawn)	-12.1
O=C(c1ccc2ccc(N3CCN(CC4CC4)CC3)n2c1)N1CCCO1	40.8
Cc1ccc(-c2noc(CN3CC(n4cc(C)cn4)C3)n2)cc1	90.9
CC(C)n1cc(CN2CCCN(C(=O)COC3CCCC3)CC2)cn1	45.7
O=C(c1ccc[nH]1)N1CCCC1c1nc(-c2ccccc2)n[nH]1 (stereo not drawn)	-1.76
CCc1cc(=O)[nH]c2nnc(SCC(=O)N3CCC(C)CC3)n12	14.4
COc1cc(N2C[C@@H]3COC[C@]3(COCc3cccc(C)n3)C2)ncn1	63.7
CC(C)(C)OC(=O)N(CCNS(=O)(=O)N1CCOCC1)C1CC1	-28
Cc1ccnc(C2(C)CCCN2C(=O)c2cnccn2)n1 (stereo not drawn)	6.32
CSc1ncc(C(=O)N2C[C@@H]3CC[C@H]2CN(c2ncccn2)C3)cn1	14
CC(C)(NC(=O)CCc1ccco1)c1ccc2c(c1)OCCO2	10.6
COc1cccc(CC2(CO)CCCN(c3nccs3)C2)c1 (stereo not drawn)	3.46
Cc1nn(C)cc1C(C)Nc1ncnc2sccc12 (stereo not drawn)	27.5
CN(Cc1nnc(C2CCC2)o1)C(C(N)=O)c1cccc(F)c1 (stereo not drawn)	12.7
O=C(NCC(Cc1cccc(F)c1)N1CCCC1=O)c1ccc[nH]c1=O (stereo not drawn)	3.88
Cn1cc(-c2nc(CN3CCN(CCO)CC3)cs2)cn1	-0.847
Cc1ccc(NC2CCN(C(=O)CCOCC(F)(F)F)CC2)nn1	33.3

SMILES	INHIBITION [%]
CCc1ncnc(N2CCOCC2C(N)=O)c1F (stereo not drawn)	-4.95
Cn1c(CO)nnc1SCc1c(F)cccc1Br	15.5
O=C1CC(NS(=O)(=O)c2ccc(Cl)cc2)CN1 (stereo not drawn)	45.5
CN1CCCCC[C@@H]2[C@@H]1[C@H](c1ccccc1)CN2C(=O)c1cccnc1	47.2
Oc1cc(C2CCCCN2Cc2cccs2)nc(-c2ccncc2)n1 (stereo not drawn)	19.25
Cc1ccoc1C(=O)NC1CCN(Cc2cccc3c2OCCO3)CC1	52.1
N[C@@H](Cc1c[nH]cn1)C(=O)N1CCC(Oc2ccc(F)cc2)CC1	42.8
COCCNC(=O)[C@H]1CN(Cc2csc(C)n2)C[C@H]2OCC[C@@H]12	24.9
Cc1ccc(CNC(=O)NC(C)CN2CCOCC2)s1 (stereo not drawn)	14
Cc1ccc(CNC(=O)N2CCc3ccccc3C2CO)s1 (stereo not drawn)	28.7
CCOc1ccc(OCCN2CCC(N3CCNC3=O)CC2)cc1	81.8
Cc1cc(C)n(C(=O)c2cn(C)nc2S(=O)(=O)N2CCSCC2)n1	56.5
COc1cccc(OCCCc2cc(C#N)ccn2)c1	55.6
Cc1nc(C)n(C2CCCN(C(=O)c3cncnc3C)C2)n1 (stereo not drawn)	1.563
Cc1cc(C)c(CNC(=O)NCC2CCCOC2)c(=O)[nH]1 (stereo not drawn)	27.5
COc1cc(C(=O)NS(=O)(=O)c2cc(Cl)sc2Cl)ccc1OC(F)F	93.6
O=c1cc2c(nn1CN1CCOCC1)CCC2	-1.58
Cc1c(C(=O)NCC(C)C)nnn1-c1cccc2c1CCN(CCO)C2	45.7
Clc1ccc2cccnc2c1CNC1CCc2ncnn2C1 (stereo not drawn)	-92.9
Cc1nc(O)c2nnn(C[C@H]3CCCN3C(=O)c3ccccc3F)c2n1	28
